Holding throughout (assay): protein-binding microarray (PBM); PBM: ~300 nM protein, 6 mM HEPES pH 7.8, 80 mM KCl, 0.5 mM EDTA, 0.5 mM EGTA, 6% glycerol, 35 ng/ul poly-dIdC, 1% milk, 1 h, room temperature; Ap Aiptasia and Nv Nematostella (sea anemones) / Co Capsaspora / Aq Amphimedon (sponge) / Dm Drosophila / Hu human; RHD is the Rel homology domain; high values mean tight binding
Holding throughout (conditions): dsDNA, one strand shown

Experiment [1] addresses T1, GST-Ap-NF-kB RHD (Exaiptasia pallida (Aiptasia), UniProt A0A913YAJ5 2-422).
T1 sequence: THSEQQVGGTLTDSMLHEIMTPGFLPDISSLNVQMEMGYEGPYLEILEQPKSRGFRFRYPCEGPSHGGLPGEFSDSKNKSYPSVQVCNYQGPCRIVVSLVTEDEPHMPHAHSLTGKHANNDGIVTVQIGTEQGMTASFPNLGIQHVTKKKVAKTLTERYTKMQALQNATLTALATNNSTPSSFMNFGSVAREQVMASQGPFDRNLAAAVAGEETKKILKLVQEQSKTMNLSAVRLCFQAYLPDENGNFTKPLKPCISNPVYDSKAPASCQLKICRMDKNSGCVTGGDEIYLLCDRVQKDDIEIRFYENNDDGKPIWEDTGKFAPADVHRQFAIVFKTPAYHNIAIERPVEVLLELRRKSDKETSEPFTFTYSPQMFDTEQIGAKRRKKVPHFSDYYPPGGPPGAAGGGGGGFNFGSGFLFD

The target of experiment [2] is T2, GST-Nv-NF-kB (Cys allele) (Nematostella vectensis, UniProt E5G601 2-411).
T2 sequence: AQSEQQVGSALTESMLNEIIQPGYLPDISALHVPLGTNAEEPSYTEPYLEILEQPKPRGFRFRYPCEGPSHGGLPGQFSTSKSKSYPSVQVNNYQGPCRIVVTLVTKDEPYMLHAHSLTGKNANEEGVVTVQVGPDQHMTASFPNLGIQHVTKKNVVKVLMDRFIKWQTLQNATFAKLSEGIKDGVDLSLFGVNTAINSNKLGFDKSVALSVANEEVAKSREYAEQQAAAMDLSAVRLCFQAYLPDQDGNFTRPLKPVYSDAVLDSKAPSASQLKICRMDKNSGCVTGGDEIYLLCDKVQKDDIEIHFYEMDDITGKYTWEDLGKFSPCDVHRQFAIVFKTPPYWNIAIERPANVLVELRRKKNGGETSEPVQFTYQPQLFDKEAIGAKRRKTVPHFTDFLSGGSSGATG

Experiment [3] has as its target T3, GST-Nv-NF-kB (Ser allele) (Nematostella vectensis, UniProt A7UNT2 2-411).
T3 sequence: T2 sequence with Q21R, C66S, S207N, E215Q, V217A, E225K, A268E, D399E

Experiment [4] addresses T4, GST-Co-NF-kB (Capsaspora owczarzaki, UniProt F1ARL5 200-546).
T4 sequence: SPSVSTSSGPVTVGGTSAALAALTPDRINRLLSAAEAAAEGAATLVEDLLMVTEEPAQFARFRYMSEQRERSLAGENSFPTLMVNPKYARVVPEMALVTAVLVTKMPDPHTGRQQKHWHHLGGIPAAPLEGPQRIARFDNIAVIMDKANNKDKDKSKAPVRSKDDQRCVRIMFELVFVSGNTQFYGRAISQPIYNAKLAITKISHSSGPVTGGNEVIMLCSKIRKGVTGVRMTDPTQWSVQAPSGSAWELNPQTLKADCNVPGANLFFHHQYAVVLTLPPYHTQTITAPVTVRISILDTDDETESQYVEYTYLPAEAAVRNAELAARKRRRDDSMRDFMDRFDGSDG

Experiment [5] has as its target T5, GST-Dm-Relish (Drosophila melanogaster, UniProt Q94527 99-473).
T5 sequence: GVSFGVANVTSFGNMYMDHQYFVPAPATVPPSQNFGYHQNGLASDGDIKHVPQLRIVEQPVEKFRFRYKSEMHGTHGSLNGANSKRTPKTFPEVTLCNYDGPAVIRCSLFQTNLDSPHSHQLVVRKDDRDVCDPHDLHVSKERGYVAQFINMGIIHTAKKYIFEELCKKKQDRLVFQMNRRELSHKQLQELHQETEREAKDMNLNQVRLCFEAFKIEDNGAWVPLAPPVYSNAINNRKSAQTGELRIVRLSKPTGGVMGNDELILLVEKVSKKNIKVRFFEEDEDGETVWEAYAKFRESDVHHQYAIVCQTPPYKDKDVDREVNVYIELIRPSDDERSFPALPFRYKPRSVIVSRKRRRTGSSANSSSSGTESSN

The target in experiment [6] is T6, GST-Aq-NF-kB (Amphimedon queenslandica, UniProt A9Y5G7 2-389).
T6 sequence: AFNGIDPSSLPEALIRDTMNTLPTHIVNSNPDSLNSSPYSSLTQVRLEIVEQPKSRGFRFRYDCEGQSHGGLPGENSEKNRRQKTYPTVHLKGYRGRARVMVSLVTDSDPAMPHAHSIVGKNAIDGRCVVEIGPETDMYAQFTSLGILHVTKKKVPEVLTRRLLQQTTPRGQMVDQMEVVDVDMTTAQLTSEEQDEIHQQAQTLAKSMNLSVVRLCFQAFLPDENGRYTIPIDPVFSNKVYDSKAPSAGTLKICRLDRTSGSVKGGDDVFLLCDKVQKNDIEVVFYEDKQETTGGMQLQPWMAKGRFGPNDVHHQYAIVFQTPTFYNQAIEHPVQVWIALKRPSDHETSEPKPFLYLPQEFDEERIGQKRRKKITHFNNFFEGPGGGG

In experiment [7] the target is GST-Hu-p50 (Homo sapiens, UniProt P19838 7-356).
GST-Hu-p50, sequence (P19838 7-356): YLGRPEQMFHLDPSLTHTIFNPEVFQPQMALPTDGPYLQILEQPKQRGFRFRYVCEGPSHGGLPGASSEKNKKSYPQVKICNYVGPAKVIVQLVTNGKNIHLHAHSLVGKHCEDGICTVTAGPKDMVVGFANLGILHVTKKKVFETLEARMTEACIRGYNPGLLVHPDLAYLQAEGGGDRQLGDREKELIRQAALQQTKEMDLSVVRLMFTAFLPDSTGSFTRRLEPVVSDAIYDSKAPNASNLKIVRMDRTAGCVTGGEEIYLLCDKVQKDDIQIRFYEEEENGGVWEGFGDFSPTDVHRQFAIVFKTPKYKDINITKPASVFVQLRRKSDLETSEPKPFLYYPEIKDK

Where a chain is given by its changes, count along the chain named.

With “CCGATTAACATCAGGATCCCCCCTGATGTTAATCGGGTCTTGATTCGCTTGACGCTGCTG”, the binding signal is 8.27 z-score in experiment [1]; 6.24 z-score in experiment [2]; 6.33 z-score in experiment [3]; 5.45 z-score in experiment [4]; 8.78 z-score in experiment [5]; 6.39 z-score in experiment [6]. Also, the binding signal in experiment [7] worked out at 6.19 z-score.
Regarding “CCGATTAACATCACAAAACCCCCTGATGTTAATCGGGTCTTGATTCGCTTGACGCTGCTG”, the binding signal is 9.76 z-score in experiment [1]; 9.02 z-score in experiment [2]; 10.5 z-score in experiment [3]; 3.3 z-score in experiment [4]; 10.4 z-score in experiment [5]; 7.82 z-score in experiment [6]. Further, the binding signal in experiment [7] came to 8.21 z-score.
Consider “CCGATTAACATCAAAGAACCCCCTGATGTTAATCGGGTCTTGATTCGCTTGACGCTGCTG”, for which the binding signal came to 8 z-score in experiment [1]; 6.95 z-score in experiment [2]; 7.44 z-score in experiment [3]; 3.51 z-score in experiment [4]; 8.69 z-score in experiment [5]; 6.42 z-score in experiment [6]. Besides, the binding signal in experiment [7] was 6.47 z-score.
“CCGATTAACATCACAGTTCCCCCTGATGTTAATCGGGTCTTGATTCGCTTGACGCTGCTG”: the binding signal in experiment [1] is 6.94 z-score; in experiment [2], 6.16 z-score; in experiment [3] it was 7.51 z-score; in experiment [4], 8.18 z-score; in experiment [5], 3.79 z-score; in experiment [6], 4.7 z-score. The binding signal in experiment [7] was determined as 5.66 z-score.
Consider “CCGATTAACATCACTAGTTTCCCTGATGTTAATCGGGTCTTGATTCGCTTGACGCTGCTG”, for which the binding signal in experiment [1] amounted to 3.06 z-score; in experiment [2] it was 3.43 z-score; in experiment [3], 4.61 z-score; in experiment [4] it was 4.16 z-score; in experiment [5] it was 1.28 z-score; in experiment [6], 3.03 z-score. The binding signal in experiment [7] came out at 2.26 z-score.
In the case of “CCGATTAACATCAGGGAAACTAATGATGTTAATCGGGTCTTGATTCGCTTGACGCTGCTG”, the binding signal turned out to be 2.58 z-score in experiment [1]; 3.94 z-score in experiment [2]; 4.37 z-score in experiment [3]; 3.69 z-score in experiment [4]; 1.22 z-score in experiment [5]; 3.45 z-score in experiment [6]. Also, the binding signal in experiment [7] was 2.79 z-score.
As for “CCGATTAACATCAGGGGAAAAAATGATGTTAATCGGGTCTTGATTCGCTTGACGCTGCTG”, the binding signal in experiment [1] amounted to 6.24 z-score; in experiment [2], 8.26 z-score; in experiment [3] it was 10.4 z-score; in experiment [4] it was 11.1 z-score; in experiment [5], 4.87 z-score; in experiment [6], 6.42 z-score. Besides, the binding signal in experiment [7] amounted to 6.22 z-score.
As for “CCGATTAACATCACACTTTTCCCTGATGTTAATCGGGTCTTGATTCGCTTGACGCTGCTG”, the binding signal came out at 3.17 z-score in experiment [1]; 4.45 z-score in experiment [2]; 6.11 z-score in experiment [3]; 4.46 z-score in experiment [4]; 1.59 z-score in experiment [5]; 3.57 z-score in experiment [6]. The sequence also displayed a binding signal in experiment [7] of 2.84 z-score.
As to “CCGATTAACATCAAAGTCCCCCTTGATGTTAATCGGGTCTTGATTCGCTTGACGCTGCTG”, the binding signal in experiment [1] turned out to be 7 z-score; in experiment [2] it was 6.84 z-score; in experiment [3], 6.92 z-score; in experiment [4] it was 4.36 z-score; in experiment [5], 8.18 z-score; in experiment [6], 6.66 z-score. In addition, in experiment [7], the binding signal is 6.67 z-score.
As for “CCGATTAACATCAAGAATCCCCTTGATGTTAATCGGGTCTTGATTCGCTTGACGCTGCTG”, the binding signal in experiment [1] was found to be 7.94 z-score; in experiment [2], 9.47 z-score; in experiment [3], 10.9 z-score; in experiment [4], 2.64 z-score; in experiment [5] it was 8.39 z-score; in experiment [6] it was 7.11 z-score. In experiment [7], the binding signal is 7.63 z-score.

The values are drawn from article PMC5700166.
